Shown is part of a subset that was picked to be rich in hits.
miR-122 inh = miR-122 sensor activation; Huh7 psiCHECK-miR122 Renilla luciferase sensor, 48 h; activation, % at 12.5 µM; 0.14% of 340,000 active; AID 623901;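 active = mean activation of 30% or more, with every replicate also reaching 30%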;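 note: higher luciferase signal means stronger suppression of miR-122 activity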
Of the large screens only hits and unclear results are named; the others gave an inactive call.

C[C@H](CO)N1C[C@H](C)[C@@H](CN(C)C(=O)c2ccncc2)Oc2cc(C#C[C@@H](C)O)ccc2S1(=O)=O	none
C[C@@H]1CN([C@@H](C)CO)S(=O)(=O)c2ccc(Br)cc2O[C@@H]1CN(C)S(C)(=O)=O	none
O=C(Nc1ccc(Cn2cccn2)cc1)c1ccc(COc2ccccc2Br)cc1	miR-122 inh 31.5
C[C@@H]1CN([C@@H](C)CO)S(=O)(=O)c2ccc(-c3cncnc3)cc2O[C@H]1CN(C)C(=O)Cc1cccnc1	none
CN(C(=O)C12CC3CC(CC(C3)C1)C2)C1CCS(=O)(=O)C1 (stereo not drawn)	miR-122 inh 36.2
C[C@@H]1CN([C@@H](C)CO)S(=O)(=O)c2ccc(C#Cc3ccccn3)cc2O[C@H]1CN(C)Cc1ccc(F)cc1	none
OC(CNCCC1C=Nc2ccccc21)Cn1c2ccc(Cl)cc2c2cc(Cl)ccc21 (stereo not drawn)	miR-122 inh 55.1
C[C@@H]1CN([C@H](C)CO)S(=O)(=O)c2ccc(Br)cc2O[C@@H]1CN(C)S(C)(=O)=O	none
CCCN(C)C[C@@H]1Oc2ncc(-c3ccccc3OC)cc2C(=O)N([C@H](C)CO)C[C@H]1C	none
COc1ccccc1S(=O)(=O)N(C)C[C@@H]1Oc2ncc(-c3ccc(C)cc3)cc2C(=O)N([C@@H](C)CO)C[C@H]1C	none
C[C@H](CO)N1C[C@H](C)[C@H](CN(C)Cc2cncnc2)Oc2ncc(C#Cc3ccccn3)cc2C1=O	none
C/C=C/c1cnc2c(c1)C(=O)N([C@H](C)CO)C[C@H](C)[C@@H](CN(C)C(=O)c1cccnc1)O2	none
COc1ccccc1C#Cc1ccc2c(c1)O[C@H](CN(C)Cc1cncnc1)[C@@H](C)CN([C@@H](C)CO)S2(=O)=O	none
COCC(=O)NC[C@H]1[C@H](c2ccccc2)[C@@H](CO)N1C(=O)c1ccccc1	none
C[C@@H]1CN([C@H](C)CO)S(=O)(=O)c2ccc(-c3ccccc3)cc2O[C@@H]1CN(C)Cc1cccnc1	none
C[C@H]1CN([C@@H](C)CO)C(=O)c2cc(/C=C/c3ccccc3)cnc2O[C@@H]1CN(C)C(=O)c1cccnc1	none
COc1cccc(-n2nnnc2S(C)(=O)=O)c1	miR-122 inh 48.4
C[C@H]1CN([C@@H](C)CO)C(=O)c2cc(-c3cccc(C(=O)N(C)C)c3)cnc2O[C@@H]1CN(C)C(=O)Cc1ccccn1	none
C[C@@H]1CN([C@@H](C)CO)C(=O)c2cc(C3=CCCCC3)cnc2O[C@H]1CN(C)Cc1ccccc1C(=O)O	none
CNC[C@H]1Oc2cc(C#CC3CCCCC3)ccc2S(=O)(=O)N([C@H](C)CO)C[C@@H]1C	miR-122 inh 41.8
C[C@@H]1CN([C@@H](C)CO)C(=O)c2cc(C#Cc3ccccc3)cnc2O[C@@H]1CN(C)C(=O)c1ccccn1	none
C[C@@H]1CN([C@H](C)CO)S(=O)(=O)c2ccc(C#Cc3cccnc3)cc2O[C@@H]1CN(C)CC1CCOCC1	none
CC(C)C#Cc1cnc2c(c1)C(=O)N([C@H](C)CO)C[C@@H](C)[C@@H](CN(C)C(=O)CC1CC1)O2	none
C[C@@H]1CN([C@H](C)CO)C(=O)c2cc(-c3ccc(C(=O)N(C)C)cc3)cnc2O[C@H]1CN(C)Cc1ccc(C(=O)O)cc1	none
CCCNC(=O)Nc1ccc2c(c1)OC[C@H](C)N(C)C[C@H](C)[C@@H](OC)CN(C)C2=O	none
CN1C(=O)c2cc(NC(=O)c3cccc(F)c3)ccc2OC[C@H]2O[C@H](CC(=O)NC3CCC3)CC[C@H]21	miR-122 inh 70.0
CC(C)NC(=O)N(C)C[C@H]1Oc2ncc(C3=CCCCC3)cc2C(=O)N([C@H](C)CO)C[C@H]1C	none
CCCN(C)C[C@H]1Oc2cc(C#Cc3ccccc3F)ccc2S(=O)(=O)N([C@@H](C)CO)C[C@H]1C	none
COc1ccccc1NC(=O)N(C)C[C@H]1Oc2ncc(C#CCC(C)C)cc2C(=O)N([C@@H](C)CO)C[C@H]1C	none
C[C@@H]1CN([C@@H](C)CO)S(=O)(=O)c2ccc(C#Cc3ccccc3F)cc2O[C@@H]1CN(C)C(=O)Cc1ccncc1	miR-122 inh 57.1
C[C@H](CO)N1C[C@H](C)[C@@H](CN(C)Cc2ccc(Oc3ccccc3)cc2)Oc2ncc(-c3cccnc3)cc2C1=O	none
COCC(=O)N(C)C[C@H]1Oc2ncc(/C=C/c3ccccc3)cc2C(=O)N([C@H](C)CO)C[C@H]1C	none
COCC(=O)N1[C@H](CO)[C@H]2c3ccccc3N(C(=O)C3CC3)C[C@H]21	miR-122 inh 41.7
CO[C@@H]1CN(C)C(=O)c2ccc(NC(=O)CN(C)C)cc2OC[C@@H](C)N(C(=O)C2CCCCC2)C[C@H]1C	none
C[C@H]1CN([C@@H](C)CO)C(=O)c2cc(C#CC3CC3)cnc2O[C@H]1CN(C)C	none
CCCN(C)C[C@H]1Oc2cc(C#CCN(C)C)ccc2S(=O)(=O)N([C@H](C)CO)C[C@H]1C	none
COc1cccc(Nc2nc(NCC3CCCO3)c3ccccc3n2)c1 (stereo not drawn)	miR-122 inh 51
c1ccc(CCCNCCCn2cnc3c(OCc4ccccc4)ncnc32)cc1	miR-122 inh 34
CCCC#Cc1cnc2c(c1)C(=O)N([C@@H](C)CO)C[C@H](C)[C@H](CN(C)Cc1cccnc1)O2	none
CCC(=O)Nc1ccc2c(c1)C(=O)N(C)C[C@@H](OC)[C@H](C)CN(Cc1ccccc1OC)[C@@H](C)CO2	none
CCS(=O)(=O)Nc1ccc2c(c1)C(=O)N(C)C[C@H](OC)[C@H](C)CN[C@@H](C)CO2	none
O=C(Cc1ccccc1)N1C[C@@H]2[C@H](c3ccccc31)[C@H](CO)N2C(=O)Nc1ccc(F)cc1	none
COc1ccccc1NC(=O)N(C)C[C@@H]1Oc2ncc(C#CCC(C)C)cc2C(=O)N([C@H](C)CO)C[C@H]1C	none
C[C@H]1CN([C@@H](C)CO)C(=O)c2cc(-c3ccc(C(=O)N(C)C)cc3)cnc2O[C@H]1CN(C)Cc1ccc(C(=O)O)cc1	none
C[C@H](O)C#Cc1ccc2c(c1)O[C@@H](CN(C)C)[C@H](C)CN([C@@H](C)CO)S2(=O)=O	none
C[C@@H]1CN([C@H](C)CO)C(=O)c2cc(NC(=O)Cc3cn(C)c4ccccc34)ccc2O[C@@H]1CN(C)S(=O)(=O)c1ccc(Cl)cc1	none
CC(C)CC#Cc1ccc2c(c1)O[C@H](CN(C)C(=O)C1CCOCC1)[C@@H](C)CN([C@@H](C)CO)S2(=O)=O	none
COc1ccc(NS(=O)(=O)c2ccc3ccccc3c2)c2ncccc12	none
C[C@H](CO)N1C[C@H](C)[C@@H](CN(C)Cc2ccc(C(F)(F)F)cc2)Oc2c(cccc2N(C)C)C1=O	none
C[C@@H]1CN([C@H](C)CO)C(=O)c2cc(C#Cc3cccnc3)cnc2O[C@@H]1CN(C)Cc1ccncc1	none
CN1C(=O)c2cc(NC(=O)c3cccc(F)c3)ccc2OC[C@@H]2O[C@@H](CC(=O)NC3CCC3)CC[C@H]21	miR-122 inh 70.0
C[C@@H]1CN([C@@H](C)CO)C(=O)c2cc(C#CC3(O)CCCC3)cnc2O[C@H]1CN(C)Cc1cncnc1	none
COc1ccccc1-c1cnc2c(c1)C(=O)N([C@@H](C)CO)C[C@@H](C)[C@H](CN(C)C(=O)c1ccccc1)O2	none
C[C@H]1CN([C@@H](C)CO)C(=O)c2cc(-c3ccncc3)cnc2O[C@H]1CN(C)C(=O)C1CCOCC1	none
COc1ccc(-c2cc(C3CCN(c4ccc(C(C)=O)cc4[N+](=O)[O-])CC3)[nH]n2)cc1	miR-122 inh 44.6
Nc1ccc(Oc2ccc(Br)cc2)cc1	miR-122 inh 35
C[C@@H]1CN([C@@H](C)CO)C(=O)c2cc(-c3cncnc3)cnc2O[C@H]1CN(C)Cc1ccccc1	none
CC(=O)N(C)C[C@H]1Oc2cc(C#CC3CCCCC3)ccc2S(=O)(=O)N([C@H](C)CO)C[C@@H]1C	none
CCCC#Cc1cnc2c(c1)C(=O)N([C@@H](C)CO)C[C@@H](C)[C@H](CN(C)C(=O)C1CC1)O2	none
COc1ccc(NS(=O)(=O)c2ccc(N3CCOCC3)c(NC(=O)c3ccc(F)cc3)c2)cc1	none
CCOc1ccc(CCNC(=O)C2CCN(S(=O)(=O)N3CCC(C)CC3)CC2)cc1OCC	miR-122 inh 33.3
C[C@@H]1CN([C@H](C)CO)C(=O)Cc2cc(N(C)C)ccc2O[C@@H]1CN(C)Cc1ccc(C(=O)Nc2ccccc2N)cc1	none
